In PubChem BioAssay AID651642 (Sanford-Burnham Center for Chemical Genomics, 2012) one finds outcome data, which are given here for 32 molecules.

Calls of active or inactive are those of the source.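 Rule for the calls: active = average half-effect concentration of 10 µM or less in every one of the four cell panels; inactive = the rest.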

This assay relates to H9c2. Put plainly: cardiomyocyte survival under oxidative or metabolic stress – cell-based, panel, H9c2 and HL-1, H2O2, 2-deoxyglucose, ATP luminescence, SAR follow-up (AID 651642). The note with it: H9c2/HL-1 cardiomyocyte H2O2 oxidative damage, mean of runs, with H2O2.
As for `COc1cc(-c2cc(C(=O)NCC(=O)O)c3ccccc3n2)cc(OC)c1OC`, the molecule was classed as inactive.
Under `COc1cc(-c2cc(C(=O)Nc3cccc(C(C)=O)c3)c3ccc(Cl)cc3n2)cc(OC)c1OC` stands “inactive”; under `CCOC(=O)c1cccc(NC(=O)c2cc(-c3cc(OC)c(OC)c(OC)c3)nc3c(Cl)cccc23)c1`, “inactive”.
For the molecule `COc1ccc2c(c1OC)C(=O)N1c3ccccc3C(=O)N(Cc3cccc(Br)c3)C21` (configuration not stated), the molecule was classed as inactive.
Under `CCOC(=O)c1cccc(NC(=O)CNC(=O)c2cc(-c3cc(OC)c(OC)c(OC)c3)nc3ccc(Br)cc23)c1` stands “active”; under `CCOC(=O)c1cccc(NC(=O)c2cc(-c3cc(OC)c(OC)c(OC)c3)nc3ccc(C)cc23)c1`, “active”; under `COc1ccc2c(c1OC)C(=O)N1c3ccccc3C(=O)N(Cc3ccccc3Cl)C21` (configuration not stated), “inactive”.
Under `CCOC(=O)c1cccc(NC(=O)CNC(=O)c2cc(-c3cc(OC)c(OC)c(OC)c3)nc3ccc(F)cc23)c1` stands “active”; under `COc1ccc2c(c1OC)C(=O)N1c3ccccc3C(=O)N(Cc3cccc(Cl)c3Cl)C21` (configuration not stated), “inactive”.
The result for `COc1ccc2c(c1OC)C(=O)N1c3ccccc3C(=O)N(Cc3ccccc3Br)C21` (configuration not stated) reads “inactive”; that for `COc1cc(-c2cc(C(=O)Nc3cccc(C(=O)NC4CC4)c3)c3ccccc3n2)cc(OC)c1OC`, “active”; that for `COc1ccc2c(c1OC)C(=O)N1c3ccccc3C(=O)N(Cc3ccncc3)C21` (configuration not stated), “inactive”.
`CCNC(=O)c1cccc(NC(=O)c2cc(-c3cc(OC)c(OC)c(OC)c3)nc3ccccc23)c1`: the molecule was classed as active.
The result for `COc1cc(-c2cc(C(=O)NCC(=O)Nc3cccc(C(C)=O)c3)c3cccc(Cl)c3n2)cc(OC)c1OC` reads “active”; that for `COc1cc(-c2cc(C(=O)Nc3cccc(C(=O)N4CCOCC4)c3)c3ccccc3n2)cc(OC)c1OC`, “active”; that for `CCOC(=O)c1ccc(NC(=O)c2cc(-c3cc(OC)c(OC)c(OC)c3)nc3ccccc23)cc1`, “inactive”.
Under `COc1ccc2c(c1OC)C(=O)N1c3ccccc3C(=O)N(Cc3c(Cl)cccc3Cl)C21` (configuration not stated) stands “inactive”; under `COc1cc(-c2cc(C(=O)NCC(=O)Nc3ccc(C(C)=O)cc3)c3cc(C)ccc3n2)cc(OC)c1OC`, “active”.
Consider `CCOC(=O)c1cccc(NC(=O)c2cc(-c3cc(OC)c(OC)c(OC)c3)nc3ccc(F)cc23)c1`, for which the call was inactive.
Under `COc1ccccc1CN1C(=O)c2ccccc2N2C(=O)c3c(ccc(OC)c3OC)C12` (configuration not stated) stands “inactive”; under `COc1cc(-c2cc(C(=O)Nc3cccc(C(C)=O)c3)c3ccccc3n2)cc(OC)c1OC`, “inactive”; under `COc1cc(-c2cc(C(=O)Nc3cccc(C(=O)N(C)C)c3)c3ccccc3n2)cc(OC)c1OC`, “inactive”.
As for `COc1ccc2c(c1OC)C(=O)N1c3ccccc3C(=O)N(Cc3ccc(F)cc3)C21` (configuration not stated), the result was inactive.
As for `CCOC(=O)c1cccc(NC(=O)c2cc(-c3cc(OC)c(OC)c(OC)c3)nc3ccc(OC)cc23)c1`, the call was active.
Consider `COc1ccc2c(c1OC)C(=O)N1c3ccccc3C(=O)N(Cc3cccc(C)c3)C21` (configuration not stated), for which the call was inactive.
The result for `COc1cc(-c2cc(C(=O)Nc3cccc(C(C)=O)c3)c3cc(C)ccc3n2)cc(OC)c1OC` reads “active”; that for `COc1ccc2c(c1OC)C(=O)N1c3ccccc3C(=O)N(Cc3ccccc3C)C21` (configuration not stated), “inactive”.
For the molecule `CCOC(=O)c1cccc(NC(=O)CNC(=O)c2cc(-c3cc(OC)c(OC)c(OC)c3)nc3c(Cl)cccc23)c1`, the outcome was inactive.
For the molecule `CCOC(=O)c1cccc(NC(=O)CNC(=O)c2cc(-c3cc(OC)c(OC)c(OC)c3)nc3ccccc23)c1`, the molecule was classed as inactive.
Under `COc1ccc2c(c1OC)C(=O)N1c3ccccc3C(=O)N(Cc3ccc(C)cc3)C21` (configuration not stated) stands “inactive”; under `COc1ccc2nc(-c3cc(OC)c(OC)c(OC)c3)cc(C(=O)NCC(=O)Nc3cccc(C(C)=O)c3)c2c1`, “inactive”.
The result for `COc1cccc(CNC(=O)CNC(=O)c2cc(-c3cc(OC)c(OC)c(OC)c3)nc3ccccc23)c1` reads “active”.
